Measurements published in PubChem BioAssay (NCI).
Compounds without any hit were thinned out: in the full panel of roughly 83,000, 20% have a hit.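 How to read the values: 0–100, growth inhibition (40 = 60% inhibited); 0, no net growth; -100 to 0, cell death (-40 = 40% of starting cells died; -100 = all dead).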 Unmarked numbers belong to inactive results. The source made the active and inactive calls. How the source made its calls: active means growth percent below 10; inactive means the rest.

Columns and labels:
Assay in all cases: NCI-60 one-dose screen, 48 h (100 = growth as untreated, 0 = no growth, -100 = all killed)
Details in all cases: 10 µM unless noted
EKVX NSCLC = system: EKVX NSCLC
SN12C renal = system: SN12C renal
UO-31 renal = system: UO-31 renal
TK-10 renal = system: TK-10 renal
ACHN renal = system: ACHN renal
CAKI-1 renal = system: CAKI-1 renal
A498 renal = system: A498 renal
CCRF-CEM leukemia = system: CCRF-CEM leukemia
MOLT-4 leukemia = system: MOLT-4 leukemia

Compound | growth (EKVX NSCLC) | growth (SN12C renal) | growth (UO-31 renal) | growth (TK-10 renal) | growth (ACHN renal) | growth (CAKI-1 renal) | growth (A498 renal) | growth (CCRF-CEM leukemia) | growth (MOLT-4 leukemia)
Clc1ccc(Nc2nnc(-c3c[nH]c4ccccc34)o2)cc1 | 55.3% | 53.6% | 49.7% | 121% | 74.4% | 50.8% | 120% | 10.9% | 9.41% (active)
COc1cncc(-c2ccc3ncnc(N4CCc5ccc(Cl)cc54)c3c2)c1 | -29.3% (active) | 20.3% | 1.93% (active) |  | 10.5% | 8.52% (active) | 33.2% | -1.98% (active) | 4.34% (active)
C=CCn1c(O)c(N=Nc2nc(-c3cc4ccccc4oc3=O)cs2)c2ccccc21 | 55.7% | 90.7% | 101% | 90.9% | 78.4% | 94.3% | 137% | 35.8% | 98.3%
CC1=C(C(=O)OC(C)C)C(c2ccc(O)cc2)NC(=O)N1 (stereo unspecified) | 96.1% | 106% | 92.2% | 90.2% | 106% | 95.3% | 113% | 93.9% | 97.8%
CC(C)(C)C(=O)C1CC(C#N)=C2C=Cc3c(ccc4ccccc34)N21 (stereo unspecified) | 79.7% | 92.4% | 90.5% | 92.6% | 85.2% | 86.7% | 144% | 91.4% | 81.6%
CCN1C(=O)N(CC)C2NNC(Sc3c(C(=O)O)c4ccccc4n(CC(C)C)c3=O)=NC21 (stereo unspecified) | 38.5% | 24.3% | 39.5% | 52.7% | 28.7% | 46.1% | 133% | 7.54% (active) | 6.5% (active)
c1n[nH]cc1-c1nc2ccc3cn[nH]c3c2c2c1CCCC2 | 69.1% | 74.3% | 61.1% | 104% | 73.5% | 39.2% | 93.8% | 104% | 92.7%
C#CCN(C)CCCOc1ccc(N(C)C(=O)c2cc(C(C)C)c(O)cc2O)cc1Cl | 15.9% | 11.5% | 16.5% | 21.4% | 15.7% | 16.6% | 39.7% | 13.9% | -14% (active)
O=c1c(-c2nc(-c3ccccc3)c(-c3ccccc3)[nH]2)coc2ccc(F)cc12 | 25.7% | 68.9% | 40.4% | 94.3% | 51% | 64.9% | 109% | 49% | 23.6%
CN(C)c1nc(NCCNS(=O)(=O)c2ccc(C(=O)/C=C/c3ccccc3)cc2)nc(N2CCOCC2)n1 | 77.6% | 79.8% | 70.9% | 108% | 87% | 68.5% | 77.2% | 55.1% | 13.9%
Cc1ccc(/C=C/C(=O)c2ccc(S(=O)(=O)NCCNc3nc(N(C)C)nc(N4CCOCC4)n3)cc2)cc1 | 82.6% | 86.4% | 73.2% | 112% | 101% | 64.6% | 96% | 52.1% | 13.5%
COc1ccc(C(=O)NNC(=O)CSc2nc3sc4c(c3c(=O)n2-c2ccc(Cl)cc2)CCCC4)cc1 | 55.1% | 29.5% | 65.1% | 143% | 85.7% | 74% | 124% | 70.4% | 63.7%
CN(C)C(=O)c1cc(-c2ccc3ncnc(N4CCc5cc(F)c(Cl)cc54)c3c2)cnc1N | -84.3% (active) | -9.32% (active) | -10.3% (active) | -69.4% (active) | 2.02% (active) | -76.5% (active) | -84.2% (active) | -20.5% (active) | -38.3% (active)
